Assay outcomes deposited in PubChem by National Center for Advancing Translational Sciences (NCATS).
In the library only some 11% were active in any assay of this set; here they are far more common.
AmpC inh detg – blocks E. coli AmpC beta-lactamase in detergent assay | P00811 | AmpC hydrolysis of nitrocefin, absorbance 480 nm, 0.01% Triton | Potency, µM (series often up to 114 µM), usual class: inhibitors | 370,000 tested, 0.041% active; note: nearly all actives have a fitted effect of over 25% in size
Target sequence (P00811 whole entry, looked up): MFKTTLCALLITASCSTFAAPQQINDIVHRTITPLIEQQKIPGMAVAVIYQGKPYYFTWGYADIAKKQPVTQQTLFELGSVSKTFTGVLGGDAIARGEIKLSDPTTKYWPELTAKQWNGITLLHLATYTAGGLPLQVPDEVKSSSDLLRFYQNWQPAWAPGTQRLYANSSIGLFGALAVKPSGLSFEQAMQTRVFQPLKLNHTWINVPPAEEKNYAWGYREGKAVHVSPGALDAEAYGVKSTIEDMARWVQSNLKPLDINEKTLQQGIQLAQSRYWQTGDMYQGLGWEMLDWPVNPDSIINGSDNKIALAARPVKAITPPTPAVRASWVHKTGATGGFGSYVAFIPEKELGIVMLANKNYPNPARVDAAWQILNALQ
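20 mM phosphate pH 7.0 + 0.01% (detergent screen) or 0.0001% Triton X-100; 5.3 nM AmpC reagent; cpd preinc 15 min RT; nitrocefin (800 uM stock) to start; A480 q20 s × 4 min; Activity was normalised to no-enzyme and no-compound control wells.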
Pf growth 48h – inhibits P. falciparum growth in the first generation, 48 h. P. falciparum luciferase growth in erythrocytes, 48 h. Potency, µM (series often up to 28.7 µM), most hits filed as inhibitors. 310,000 tested, 5.9% active
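Read-out is firefly luciferase luminescence from an integrated reporter in P. falciparum, so falling signal marks reduced parasite growth. Infected erythrocytes were at 2% hematocrit and 0.1% parasitemia (final) in Albumax-supplemented RPMI 1640.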
HCV inhibitor – blocks hepatitis C virus; Huh7.5.1 HCVcc-Cre infection, luciferase reporter, 44 h; Potency, µM (series often up to 41.8 µM), hits mostly inhibitors; 340,000 tested, 3.4% active
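Seed cells (1,000/well) for 4 h; treat with compound and infect with HCVcc-Cre, moi about 0.5. Incubate 44 h, then detect luciferase activity.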
AmpC no deterg – blocks E. coli AmpC beta-lactamase in detergent-free assay; AmpC nitrocefin hydrolysis, absorbance 480 nm, 0.0001% Triton; Potency, µM (doses to about 57.1 µM), most hits filed as inhibitors; 330,000 tested, 0.52% active; note: nearly all actives have a fitted effect of over 20% in size
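AmpC (5.3 nM in the dispensed reagent) in 20 mM phosphate pH 7.0 with 0.01% (detergent screen) or 0.0001% Triton X-100 was preincubated with compounds for 15 min at room temperature. Nitrocefin was then added from an 800 uM solution, and hydrolysis was followed at 480 nm.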
Pf growth 96h – inhibits malaria parasite growth, 96 h; 320,000 tested, 6.9% active; P. falciparum luciferase reporter growth, 96 h; Potency, µM (series often up to 28.7 µM), most hits filed as inhibitors
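Two-generation exposure (96 h) targets delayed-death phenotype. Reporter parasites carrying integrated firefly luciferase, in red cells at 2% hematocrit and 0.05% parasitemia final, kept at 37 C, 5% CO2; luminescence loss indicates inhibition.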
AMA1 RON2 block – inhibitors of Plasmodium falciparum AMA1-RON2 interaction; 360,000 tested, 0.2% active; Potency, µM (titrated, usually from 58.2 µM), actives largely listed as inhibitors; AID 720542; AlphaScreen AMA1-biotinylated RON2 peptide binding; note: nearly all actives have a fitted effect of over 45% in size
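AMA1 (3D7) with his tag at 25 nM final met compounds first, then biotinylated RON2 peptide at 25 nM; detection used donor plus acceptor beads, 10 µg/mL apiece, read by AlphaScreen after 30 min at room temperature.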
A number is an active result; i = inactive; ? = inconclusive; nt = no result given; [ ] = remark or other dose. Calls come from the whole dose curve; as a rule, active = well fitted curve in the direction sought with a large enough effect; inconclusive = small, poorly fitted or top-dose-only effect, or another doubt; inactive = no such curve, though single readings can be large; an effect the other way counts as inactive or inconclusive.

SMILES	AmpC inh detg	Pf growth 48h	HCV inhibitor	AmpC no deterg	Pf growth 96h	AMA1 RON2 block
C#CCOCCOCCOCCNc1nc(N2CCN(C(=O)[C@H](Cc3cc4ccccc4[nH]3)n3cc([C@@H](N)C(C)CC)nn3)CC2)nc(N2CCN(C(=O)[C@H](Cc3cc4ccccc4[nH]3)n3cc([C@@H](N)CC(C)C)nn3)CC2)n1 (stereo partly specified)	i	12µM	nt	i	?	nt
Cc1cc(C)c([C@@H]2C[C@H]3CN(C4CCCC4)C(=O)[C@]34CCCN24)c(-n2cccn2)c1	i	?	i	i	?	i
Cc1cn(CC(=O)NCCc2ccccn2)c(=O)[nH]c1=O	nt	nt	2.82µM	nt	nt	i
Cc1ccccc1Cn1c(CN2CCC(C(=O)NCc3cccnc3)CC2)cc2ccccc21	i	nt	nt	nt	nt	nt
O=C(CCCN1C(=O)/C(=C/c2ccccc2)SC1=S)NCCCn1ccnc1	i	?	i	i	9.28µM	i
Cc1csc(N=Nc2ccc(N(C)C)cc2)[n+]1[O-]	nt	nt	nt	nt	nt	14.1µM
COC(CN(C(=O)CCl)C(C(=O)NC1CCCC(C)C1C)c1ccc(C)cc1)OC (stereo unspecified)	i	i	?	i	?	i
CCOC(=O)C1=CN(c2cccc(F)c2)C=C(C(=O)OCC)C1c1cc(OC)c(O)c([N+](=O)[O-])c1	i	10µM	i	i	?	i
CCOc1ccc(NC(=O)c2ccc(NC(=O)CCS(=O)(=O)c3cccs3)cc2)cc1	i	nt	nt	nt	nt	nt
Cc1ccc(S(=O)(=O)NC2CCCCCCC2)cc1	i	i	i	i	8.3µM	i
CCC(C(=O)c1ccc(O)cc1)c1ccccc1 (stereo unspecified)	i	13µM	i	i	i	i
CCCCOc1ccc(-c2nnn(CCC(=O)N3CCOCC3)n2)cc1	i	i	i	i	9.28µM	i
CCC(C)NC(=O)CSc1ccc(S(=O)(=O)N2CCN(Cc3ccccc3)CC2)cn1 (stereo unspecified)	i	?	i	i	9.28µM	i
Cn1c(=O)c2c(nc(SCC(=O)OCc3ccccc3)n2C)n(C)c1=O	i	i	i	i	nt	i
CC(=O)Nc1ccc(NC(=O)CCn2c(=S)oc3ccccc32)cc1	i	i	i	i	i	i
N#C/C(=C\c1cn(Cc2ccccc2)c2ccccc12)C(=O)NCc1ccco1	i	?	?	i	?	i
O=C(NCCc1ccc(F)cc1)C(=O)NCC1CCCN1S(=O)(=O)c1ccccc1 (stereo unspecified)	i	?	11.2µM	?	?	i
CCOC(=O)CNC(=O)Nc1cc(C(=O)NCc2ccc(C(C)C)cc2)ccc1N1CCCC1	i	nt	nt	nt	nt	nt
COC(=O)C1=CN(Cc2ccc(C)cc2)C=C(C(=O)OC)C1c1ccc(F)c(F)c1	i	6.57µM	?	i	i	i
CCOC(=O)[C@H]1[C@H]2COc3cc(OC)ccc3[C@@H]2N2C(=O)CN(Cc3ccc(OC)cc3)C(=O)[C@@]12C	i	12µM	?	i	?	i
O=C1CS(=O)(=O)C2(C(=O)N(Cc3ccccc3Cl)c3ccccc32)N1c1ccc(F)cc1 (stereo unspecified)	i	nt	nt	nt	nt	nt
CN(C)C(=O)COc1ccc2c3c(c(=O)oc2c1)CCCC3	?	i	i	i	9.28µM	i
N#Cc1c(N)nc(SCC(=O)OCc2ccccc2)c(C#N)c1-c1ccco1	?	?	i	i	4.15µM	i
Cc1ccc2nc(NC(=O)CSc3cc(C)[nH]c(=O)n3)sc2c1	i	nt	nt	nt	nt	nt
COc1ccc2c(Sc3ccccc3)c(C(=O)NCc3cc(Br)ccc3OC)[nH]c2c1	i	nt	nt	nt	nt	nt
COc1ccc(C(CCNCc2ccc(OC(C)C)cc2)C(C)C)cc1 (stereo unspecified)	i	?	?	i	?	i
CN1CCN(C2=C(Cl)C(=O)c3ccccc3C2=O)CC1	nt	nt	7.08µM	nt	nt	i
COc1ccccc1NC(=O)C1CCC(CNS(=O)(=O)c2ccc3c(c2)CC(C)N3C(C)=O)CC1 (stereo unspecified)	i	nt	nt	nt	nt	nt
Cc1ccc(OCC(=O)OCc2cc(=O)n3c(C)csc3n2)cc1	i	nt	nt	nt	nt	nt
Cc1cc(OCC(O)CN2C(C)CCCC2C)ccc1C(C)C (stereo unspecified)	i	9.3µM	i	i	?	i
